Source: PubChem (National Center for Advancing Translational Sciences (NCATS))
HT1080-NT tox: kills 2HG-producing HT-1080-NT fibrosarcoma cells. HT-1080-NT fibrosarcoma viability, CellTiter-Glo ATP luminescence, 48 h. Potency, µM (highest dose often 46.1 µM), inactives show at the highest dose activity, negative = less viability, hits mostly cytotoxic. 1.6% of 360,000 active;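 further: NT is the 2HG producing partner of a matched IDH1 knockdown line; 0% = DMSO-treated cells and -100% = media-only wells without cells; nearly all actives have a fitted effect of over 55% in size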
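Read-out is CellTiter-Glo luminescence after 10 minutes at room temperature, following 48 hours' compound treatment of HT-1080-NT cells (750 cells/well, RPMI, 5% FBS, 37 degrees C).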
KB-3-1 cytotox: kills parental KB-3-1 adenocarcinoma cells; KB-3-1 viability, CellTiter-Glo ATP luminescence, 72 h; Potency, µM (doses to about 46.1 µM), most hits filed as cytotoxic; 1.4% of 400,000 active; further: nearly all actives have a fitted effect of over 60% in size
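Cytotoxicity measured as CellTiter-Glo luminescence after 72 h at 37 C. Compound titrations were pinned onto drug-naive KB-3-1 parental adenocarcinoma cells grown in DMEM with 10% FBS, and normalized data fitted to concentration-response curves.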
DT40 TDP1 CPT: DT40-hTDP1 cell growth loss with CPT; chicken DT40 Tdp1-/-;hTDP1 cells + 20 nM CPT, ATP luminescence, 48 h; Potency, µM (top dose mostly 46.2 µM), without a hit: at the highest dose activity change, negative = growth inhibition, most hits filed as inhibitors; 12% of 420,000 active; further: nearly all actives have a fitted effect of over 55% in size
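Chicken DT40 Tdp1-/- cells complemented with human TDP1, 400 cells/well, exposed to compounds plus 20 nM camptothecin for at least 48 h at 37 C; viability read as ATP content by CellTiter-Glo luminescence.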
TDP1 cell noCPT: qHTS for Inhibitors of human tyrosyl-DNA phosphodiesterase 1 (TDP1): qHTS in cells in absence of CPT | DT40 Tdp1-/- hTDP1 cells, no CPT, ATP luminescence, 48 h | Potency, µM (top dose mostly 46.2 µM), without a hit: at the highest dose activity change, negative = growth inhibition, hits mostly inhibitors | 15% of 420,000 active | AID 686978, 2013; further: nearly all actives have a fitted effect of over 55% in size
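A cellular qHTS used chicken DT40 cells lacking endogenous Tdp1 but carrying stably transfected human TDP1. Compounds were applied without camptothecin, and cell growth kinetics were judged by ATP-dependent luminescence after ≥48 hr.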
KB-V1 MDR tox: kills drug-selected multidrug resistant KB-V1 cells | Potency, µM (highest dose often 46.1 µM), most hits filed as cytotoxic | KB-V1 MDR cells viability, CellTiter-Glo, 72 h | 3.4% of 400,000 active; further: nearly all actives have a fitted effect of over 60% in size
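Following 72 h at 37 degrees C with compound, KB-V1 cell viability was read by CellTiter-Glo luminescence, medium being phenol-red-free DMEM plus 10% FBS; concentration-response parameters came from normalized, curve-fitted qHTS data.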
HT1080 IDH1KD tx: HT-1080 IDH1 knockdown cell toxicity (counter line) | HT-1080 IDH1 knockdown viability, ATP luminescence, 48 h | Potency, µM (series often up to 46.1 µM), without a hit: at the top dose activity, negative = toxicity, usual class: cytotoxic | 2% of 360,000 active | AID 686971;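 further: 0% = DMSO wells and -100% = cell-free medium wells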
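% activity derives from luminescence (CellTiter-Glo), normalised to DMSO and no-cell wells. HT-1080-IDH1KD cells, 750/well, had 48 h compound exposure at 37 °C.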
* hit, by the source's call. Hits are enriched below; roughly 19% of the tested compounds scored in any of these assays. The call rests on the fitted dose curve; in most records, active means well fitted curve in the direction sought with a large enough effect; inconclusive means small, poorly fitted or top-dose-only effect, or another doubt; inactive means no such curve, though single readings can be large; an effect the other way counts as inactive or inconclusive. Unless noted, on the % scale 0 is the no-effect control and ±100 the full control effect; potency means the concentration at half of the fitted maximal effect.

Screening Clc1cccc(-c2nnc(SC/C=C/c3ccccc3)n2Cc2ccco2)c1 returned HT1080-NT tox inconclusive, KB-3-1 cytotox inconclusive, DT40 TDP1 CPT 20.6µM*, TDP1 cell noCPT inconclusive, KB-V1 MDR tox inconclusive and HT1080 IDH1KD tx inconclusive.
CN1C(=O)[C@H]2[C@@H](c3ccc(C(F)(F)F)cc3)N[C@]3(CCCN(Cc4ccc(Br)cc4)C3=O)[C@H]2C1=O was read as HT1080-NT tox 15.4%, KB-3-1 cytotox inactive, DT40 TDP1 CPT 14.6µM*, TDP1 cell noCPT 16.4µM*, KB-V1 MDR tox inactive and HT1080 IDH1KD tx 12.3%.
CCc1ccc(Nc2nnc(SCC(=O)N(C)CC(=O)Nc3ccccc3CC)s2)cc1 was read as HT1080-NT tox 16.3%, KB-3-1 cytotox inactive, DT40 TDP1 CPT 18.4µM*, TDP1 cell noCPT 14.6µM*, KB-V1 MDR tox inconclusive and HT1080 IDH1KD tx 8.8%.
Screening CCS(=O)(=O)N1CCN(c2ccc(C(=O)NC3C4CC5CC(C4)CC3C5)cc2[N+](=O)[O-])CC1 (centres undefined) returned HT1080-NT tox 11.7%, KB-3-1 cytotox inactive, DT40 TDP1 CPT 8.2µM*, TDP1 cell noCPT 8.2µM*, KB-V1 MDR tox inactive and HT1080 IDH1KD tx 8.9%.
For CCCCOC(=O)CSc1nnc(-c2cc(OC)c(OC)c(OC)c2)o1 the results were HT1080-NT tox 11.3%, KB-3-1 cytotox inactive, DT40 TDP1 CPT -4.7%, TDP1 cell noCPT 4.2%, KB-V1 MDR tox inactive and HT1080 IDH1KD tx 1.7%.
For O=C(Nc1ccc2oc(-c3ccc(Cl)cc3)nc2c1)c1ccc2ccccc2c1 the results were KB-3-1 cytotox inactive, DT40 TDP1 CPT 1.9%, TDP1 cell noCPT -16.0% and KB-V1 MDR tox inactive.
CCOC(=O)/C(=N\Nc1ccccc1Cl)N1CCN(C)CC1 was read as HT1080-NT tox -15.6%, KB-3-1 cytotox inactive, DT40 TDP1 CPT inconclusive, TDP1 cell noCPT inconclusive, KB-V1 MDR tox inconclusive and HT1080 IDH1KD tx -19.1%.
For O=C(CN1CCCCCC1)Nc1ccccc1OC(F)F the results were HT1080-NT tox -6.2%, KB-3-1 cytotox inactive, DT40 TDP1 CPT 3.1%, TDP1 cell noCPT -2.4%, KB-V1 MDR tox inactive and HT1080 IDH1KD tx -10.7%.
Cc1oc(-c2ccc(Cl)cc2)nc1CN1CCC(C(=O)N2CCc3ccccc3C2)CC1 was read as HT1080-NT tox 0.9%, KB-3-1 cytotox inactive, DT40 TDP1 CPT 23.1µM*, TDP1 cell noCPT 18.4µM*, KB-V1 MDR tox inactive and HT1080 IDH1KD tx -1.4%.
CCOC(=O)C1CCCN(C(=O)c2[nH]c3ccccc3c2Sc2ccc(Cl)cc2)C1 (centres undefined) was read as KB-3-1 cytotox inconclusive, DT40 TDP1 CPT inconclusive, TDP1 cell noCPT inconclusive and KB-V1 MDR tox inactive.
`COc1ccc(CNC(=O)C(Cc2ccccc2)NS(=O)(=O)c2ccc3c(c2)CCN3C(C)=O)cc1` (centres undefined) gave KB-3-1 cytotox inactive, DT40 TDP1 CPT -1.2%, TDP1 cell noCPT -13.4% and KB-V1 MDR tox inactive.
Screening CCc1ccc(NC(=O)CSc2cn(CC(=O)N3CCOCC3)c3ccccc23)cc1 returned DT40 TDP1 CPT -4.8% and TDP1 cell noCPT inconclusive.
`COc1ccc(S(=O)(=O)NC(=O)C2(C)CCN2C(=O)CC2CC2)cc1` (centres undefined) gave HT1080-NT tox 5.7%, KB-3-1 cytotox inactive, DT40 TDP1 CPT 2.5%, TDP1 cell noCPT 0.8%, KB-V1 MDR tox inactive and HT1080 IDH1KD tx 16.1%.
Screening COCCNc1nc(-c2cc(C)n(CCc3ccc(OC)cc3)c2C)cs1 returned HT1080-NT tox -19.8%, KB-3-1 cytotox inconclusive, DT40 TDP1 CPT 16.4µM*, TDP1 cell noCPT 18.4µM*, KB-V1 MDR tox inconclusive and HT1080 IDH1KD tx -13.2%.
Screening Cc1cc(F)ccc1NC(=O)c1sc2nc(-c3cccs3)ccc2c1N returned KB-3-1 cytotox inactive, DT40 TDP1 CPT inconclusive, TDP1 cell noCPT inconclusive and KB-V1 MDR tox inactive.
Cc1cccc(NC(=O)/C=C/c2ccc([N+](=O)[O-])s2)c1 was read as HT1080-NT tox 2.91µM*, KB-3-1 cytotox 5.8µM*, DT40 TDP1 CPT 2.59µM*, TDP1 cell noCPT 2.59µM*, KB-V1 MDR tox 4.61µM* and HT1080 IDH1KD tx 4.11µM*.
O=C(C1COc2ccccc2O1)N1CCN(c2nc3c(F)cc(F)cc3s2)CC1 (centres undefined) was read as HT1080-NT tox 0.3%, KB-3-1 cytotox inactive, DT40 TDP1 CPT 20.6µM*, TDP1 cell noCPT 14.6µM*, KB-V1 MDR tox inconclusive and HT1080 IDH1KD tx 0.5%.
For COc1ccc(N(Cc2cc3cccc(C)c3[nH]c2=O)S(=O)(=O)c2ccc(OC)cc2)cc1 the results were HT1080-NT tox 2.4%, KB-3-1 cytotox inconclusive, DT40 TDP1 CPT inconclusive, TDP1 cell noCPT inconclusive, KB-V1 MDR tox inactive and HT1080 IDH1KD tx 8.3%.
C[C@H](CO)N1C[C@H](C)[C@@H](CN(C)Cc2ccc(C(=O)O)cc2)Oc2c(NS(=O)(=O)c3ccc(F)cc3)cccc2C1=O was read as HT1080-NT tox 11.3%, KB-3-1 cytotox inactive, DT40 TDP1 CPT 10.0%, TDP1 cell noCPT -6.8%, KB-V1 MDR tox inactive and HT1080 IDH1KD tx 9.5%.
N=c1n(CCN2CCCC2)c2ccccc2n1CC(O)c1ccco1 (centres undefined) was read as HT1080-NT tox -1.9%, KB-3-1 cytotox inactive, DT40 TDP1 CPT -25.6%, TDP1 cell noCPT -12.6%, KB-V1 MDR tox inactive and HT1080 IDH1KD tx 6.1%.
Screening CC1CCCN(C2=NC(=O)/C(=C/c3cn(-c4ccccc4)nc3-c3cccc(S(=O)(=O)N(C)C)c3)S2)C1 (centres undefined) returned HT1080-NT tox -2.1%, KB-3-1 cytotox inactive, DT40 TDP1 CPT 16.4µM*, TDP1 cell noCPT 11.6µM*, KB-V1 MDR tox inactive and HT1080 IDH1KD tx 8.0%.
`Cc1cc(C)c2nc(NNC(=O)c3cc(-c4cccs4)nc4ccccc34)sc2c1` gave HT1080-NT tox inconclusive, KB-3-1 cytotox inactive, DT40 TDP1 CPT 4.61µM*, TDP1 cell noCPT 5.17µM*, KB-V1 MDR tox inactive and HT1080 IDH1KD tx inconclusive.
For COc1cc(C(=O)Nc2scc(-c3ccccc3)c2C(=O)O)cc(OC)c1OC the results were HT1080-NT tox -0.1%, KB-3-1 cytotox inactive, DT40 TDP1 CPT inconclusive, TDP1 cell noCPT 13µM*, KB-V1 MDR tox inconclusive and HT1080 IDH1KD tx 4.2%.
`CC1(C(=O)Nc2ccc(Cl)c(C(F)(F)F)c2)Cc2c(-c3cccc(C(N)=O)c3)ccnc2O1` (centres undefined) gave HT1080-NT tox 23.1µM*, KB-3-1 cytotox inactive, DT40 TDP1 CPT 10.3µM*, TDP1 cell noCPT 6.51µM*, KB-V1 MDR tox inconclusive and HT1080 IDH1KD tx inconclusive.
For Cc1ccc(CN2CCN(C3CCNCC3)C(=O)C2=O)cc1 the results were KB-3-1 cytotox inactive, DT40 TDP1 CPT -13.3%, TDP1 cell noCPT -0.5% and KB-V1 MDR tox inactive.
